PINK1 expr mod: modulators of PINK1 expression; PINK1 immunofluorescence, high-content cytometry, 24 h; Potency, µM (series often up to 76.6 µM), most hits filed as activators; hit rate 0.2% among 410,000; AID 624263; active = well fitted activation curve with a large enough effect; inconclusive = small, poorly fitted or top-dose-only effect; cell line not stated here; also: nearly all actives have a fitted effect of over 65% in size
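Stable cell line, 250 cells/well, 12 h attachment; compounds pinned at 5 concentrations, 24 h; CCCP control. Fixed with nuclear dye, primary antibodies 12 h at 10 degrees C, secondary plus cell stain; laser-scanning cytometer read.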
MCF10A rereplic: DNA re-replication induction in MCF 10a cells; MCF 10A DNA re-replication, Hoechst nuclear intensity, 48 h; Potency, µM (top dose mostly 46.1 µM), hits mostly activators; hit rate 2.9% among 350,000; also: nearly all actives have a fitted effect of over 50% in size
S2 tox: viability counter-screen for ATXN expression inhibitors | hit rate 0.49% among 400,000 | S2 cells (HEK-293 line with an ATXN2-luciferase reporter) viability, CellTiter-Fluor protease fluorescence, 24 h | Potency, µM (titrated, usually from 56.7 µM), hits mostly cytotoxic; also: nearly all actives have a fitted effect of over 40% in size
IL1B secr inh: blocks inflammasome-driven IL-1 beta release. THP-1 LPS/ATP IL-1B secretion, AlphaLISA, 16 h; stronger effect = lower value. activity change, % at 57.5 µM. hit rate 4.7% among 360,000; in the data active = activity change below about -50%; inconclusive = mostly about -30% to -49%
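THP-1 cells pretreated 1 hr with compounds (up to 57.5 uM final), then stimulated with LPS (250 ng/mL final) plus ATP (1.25 mM final); secreted IL-1B measured by AlphaLISA after 16 hr, decreased signal indicating inhibition.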
SW480 rerep: induces DNA re-replication in SW480 colon adenocarcinoma cells | SW480 DNA re-replication, Hoechst DNA content imaging, 48 h | Potency, µM (top dose mostly 46.1 µM), most hits filed as activators | hit rate 1.8% among 340,000; also: nearly all actives have a fitted effect of over 55% in size
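Per well, 250 cells were exposed to pinned compound for 48 hr. Nuclear DNA was visualised with Hoechst (40 min, 37 C) and total object intensity recorded by fluorescence scanning.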
ATXN2 expr inh: reduces ATXN2 reporter expression in HEK-293 cells; HEK-293 ATXN2-luciferase reporter, luminescence, 24 h; Potency, µM (doses to about 57 µM), hits mostly inhibitors; hit rate 0.72% among 360,000; AID 1745845; also: nearly all actives have a fitted effect of over 55% in size
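ATXN2-luciferase reporter cells (luciferase flanked by upstream and downstream ATXN2 gene portions) were treated 24 h at 37 °C with compounds at up to 57 uM. SteadyGlo luminescence gave expression; GF-AFC fluorescence gave viability.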
Hits are given with their value; - = inactive; ? = inconclusive; . = no result given; [ ] = dose if it differs, or a comment. An excerpt weighted towards active compounds, which were near 7.1% of everything screened. Unless noted, calls follow the shape of the dose curve; as a rule, active = well fitted curve in the direction sought with a large enough effect; inconclusive = small, poorly fitted or top-dose-only effect, or another doubt; inactive = no such curve, though single readings can be large; an effect the other way counts as inactive or inconclusive.

SMILES	PINK1 expr mod	MCF10A rereplic	S2 tox	IL1B secr inh	SW480 rerep	ATXN2 expr inh
COC(=O)c1ccc(N2CCN(C(C)=O)CC2)c(NC(=O)COc2ccccc2C)c1	-	-	-	-	-	-
CCNc1nc(OC)nc(Oc2ccc(=O)[nH]n2)n1	-	.	-	.	.	-
CCN(CC)CCN(C(=O)CCS(=O)(=O)c1ccccc1)c1nc2c(C)cc(C)cc2s1	-	?	.	-90	?	-
CO/N=C\CC(=O)Nc1ccc(Cl)cc1Cl	-	16µM	-	-	7.3µM	-
COc1ccc(Cl)cc1NC(=O)c1cc(C)nc2c1c(C)nn2-c1ccccc1	-	.	-	.	.	-
CN(C)CCCn1c(SCC(=O)Nc2nc(-c3cccc(Br)c3)cs2)nc2ccccc2c1=O	-	?	-	-89.8	-	-
NS(=O)(=O)c1ccc(Nc2nc(-c3cccnc3)cs2)cc1	-	?	-	-	?	-
CCc1ccc(Oc2ncnc(N)c2[N+](=O)[O-])cc1	-	-	-	-85.7	-	-
CCOC(=O)c1c(C)[nH]c(CCC(=O)Nc2c(Cl)cc(OC)cc2OC)c1C	-	.	.	.	.	.
Cc1cccc(C(=O)N[C@H](C(=O)Nc2nnc(C3CC3)s2)C(C)C)c1	-	-	-	-	-	-
CN(C)N=Nc1ccc(/C=C2\C=Cc3ccccc32)cc1	-	.	.	.	.	.
CCN1CCN(c2ccc(NC(=O)c3cccc(F)c3)cc2Cl)CC1	-	-	-	-50	-	-
Cc1nc2c(nc1C)C(=O)c1ccccc1C2=O	-	5.8µM	?	-	13µM	?
C=C[C@@]1(C)CC(=O)[C@]2(O)[C@@]3(C)[C@@H](O)CCC(C)(C)[C@@H]3[C@H](OC(C)=O)[C@H](O)[C@@]2(C)O1	-	-	-	-	-	-
c1ccc2nc(-c3cc4ccccc4s3)ccc2c1	-	.	.	.	.	.
Cc1ccc(C(=O)C(c2ccccc2)N2Cc3ccccc3C2=N)cc1 (stereo unspecified)	-	20.6µM	14.1µM	-80.6	?	-
COc1ccc(-n2c(SC3CCOC3=O)nc3ccccc3c2=O)cc1OC (stereo unspecified)	10µM	-	-	-	-	-
Cc1ccc(-n2c(Cc3ccccc3)n[nH]c2=S)c(C)c1	-	-	-	-67	-	-
CC(CCO)Nc1nc2c(c(=O)n(C)c(=O)n2C)n1Cc1ccc(Br)cc1 (stereo unspecified)	-	.	-	.	.	-
COc1ccc(-n2cc(-c3ccccc3)c3c(N4CCOCC4)ncnc32)cc1	-	-	-	-146	-	.
Cc1ccc(Nc2nc(Cl)nc(NC(C)(C)C)n2)cc1	-	-	-	-	-	.
COc1ccc(S(=O)(=O)Nc2cccc3c2O[C@H](CN(C)S(=O)(=O)c2ccc(F)cc2)[C@H](C)CN([C@H](C)CO)C3=O)cc1	-	-	-	-	-	-
O=C(CCC(=O)OCC(=O)c1cccc([N+](=O)[O-])c1)NC1CCCCC1	-	-	-	-	2.6µM	.
N#C/C(=C\c1cn(CCOc2ccccc2)c2ccccc12)C(=O)NCc1cccs1	-	?	-	-	16µM	-
Cc1cccc(NC(=O)c2ccc3oc(=O)c(S(=O)(=O)c4ccc(F)cc4)cc3c2)c1C	-	.	-	.	.	-
SMILES	PINK1 expr mod	MCF10A rereplic	S2 tox	IL1B secr inh	SW480 rerep	ATXN2 expr inh
CCOc1ccc(OCC)c(NC(=O)C2CCCN(S(=O)(=O)c3cc(Br)cc4c3N(C(=O)CC)CC4)C2)c1 (stereo unspecified)	-	.	-	.	.	-
CCOC(=O)c1[nH]c2ccc(Br)cc2c1NC(=O)CCN1CCN(C(=O)OCC)CC1	-	-	-	-	-	-
CCOC(=O)c1c(/N=C/N(C)C)sc(C=O)c1-c1ccccc1	-	-	-	-	-	-
COc1ccc(-n2c(N)c(C(=O)NCc3ccco3)c3nc4ccccc4nc32)cc1	?	-	-	?	-	?
Cc1ccc(NC(=S)NNc2ncc(C(F)(F)F)cc2Cl)cc1	32µM	-	-	-	-	17µM
Cn1c(SCc2c(F)cccc2Cl)nc2ccccc2c1=O	-	-	-	-	-	-
O=C(O)c1ccc(Cn2cc(/C=C\[N+](=O)[O-])c3ccccc32)o1	-	-	.	-	-	.
COc1ccc(Br)cc1Cn1nnc(C(=O)Nc2ccc(C)cc2C)c1N	-	.	?	.	.	?
CC(C)(C)c1ccc(-c2nnc(SCCC#N)n2C2CCCC2)cc1	-	-	-	-51	?	-
CC(=O)Nc1ccc(S(=O)(=O)NC2CC(=O)N(c3ccc(C)c(C)c3)C2)cc1 (stereo unspecified)	-	-	-	-	-	-
Cc1[nH]c2ccccc2c1/C=N/Nc1ccccc1[N+](=O)[O-]	-	-	-	?	-	-
O=C1CCCN1CCCNc1ncnc2c1[nH]c1ccc(Cl)cc12	-	-	-	?	-[9.22 µM]	-
O=C(CSc1ncn[nH]1)Nc1ccc(Cl)c(Cl)c1	-	-	-	-52	-	-
Cc1nc(-c2ccc(Cl)cc2)sc1C1(C)CC(c2ccc(F)cc2)=NO1 (stereo unspecified)	-	10µM	-	-	-	-
Oc1ccc(Nc2nc(-c3ccccc3O)nc3ccccc23)cc1	-	?	?	-64.7	?	.
COc1ccc(CN(C)C(=O)c2cccc(NC(=O)CC3SC(N4CCCCC4)=NC3=O)c2)c(OC)c1 (stereo unspecified)	-	?	?	-55	6.5µM	20µM
Cc1sc2ncnc(Sc3nnnn3-c3ccccc3)c2c1C	-	?	31.6µM	-101.1	?	15.8µM
N#C/C(=C\c1cn(Cc2ccccc2F)c2ccccc12)C(=O)NCc1ccco1	-	18µM	-	-	-	-
CC(=O)c1c(N2CCN(c3cccc(Cl)c3)CC2)nc(=S)n(-c2ccccc2)c1C	-	-	-	-102	-	-
C=C(C)c1nc(Oc2ccccc2)nc(Oc2ccccc2)n1	-	4.1µM	.	-100	?	?
CC1CCc2c(sc3nnn(CC(=O)Nc4cccc(C(F)(F)F)c4)c(=O)c23)C1 (stereo unspecified)	-	.	-	.	.	-
COc1cccc(C(=O)Nc2sc3c(c2C(=O)O)CCCC3)c1	-	-	-	-	-	-
CCCCCCCCN1C(=O)[C@H](CC(=O)NCCC(C)C)C[C@@]2(C(=O)OC)CCCCC=C12	-	.	?	-60.0	.	?
COCc1nc(-c2ccc(-c3ccccc3)nc2OC)no1	-	-	-	?	-	-
Cc1ccc(C(=O)N/C(=C/c2ccc(-c3cc(C(F)(F)F)ccc3Cl)o2)C(=O)NCc2cccnc2)cc1	-	-	-	?	-	-

High-throughput results (PubChem)
